The values below come from ChEMBL document CHEMBL1961873, “Compounds: GSK PKIS; Assays: Nanosyn kinase panel” (2012).

The target of experiment [1] is Sphingosine kinase 1 (Homo sapiens) (UniProt Q9NYA1). The conditions noted are these: at 1 µM.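 Also: mean SPHK1 inhibition value reported from the GSK PKIS kinase panel screen.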
The target in experiment [2] is T1, Sphingosine kinase 2 (Homo sapiens) (UniProt Q9NRA0).
T1 sequence (whole entry): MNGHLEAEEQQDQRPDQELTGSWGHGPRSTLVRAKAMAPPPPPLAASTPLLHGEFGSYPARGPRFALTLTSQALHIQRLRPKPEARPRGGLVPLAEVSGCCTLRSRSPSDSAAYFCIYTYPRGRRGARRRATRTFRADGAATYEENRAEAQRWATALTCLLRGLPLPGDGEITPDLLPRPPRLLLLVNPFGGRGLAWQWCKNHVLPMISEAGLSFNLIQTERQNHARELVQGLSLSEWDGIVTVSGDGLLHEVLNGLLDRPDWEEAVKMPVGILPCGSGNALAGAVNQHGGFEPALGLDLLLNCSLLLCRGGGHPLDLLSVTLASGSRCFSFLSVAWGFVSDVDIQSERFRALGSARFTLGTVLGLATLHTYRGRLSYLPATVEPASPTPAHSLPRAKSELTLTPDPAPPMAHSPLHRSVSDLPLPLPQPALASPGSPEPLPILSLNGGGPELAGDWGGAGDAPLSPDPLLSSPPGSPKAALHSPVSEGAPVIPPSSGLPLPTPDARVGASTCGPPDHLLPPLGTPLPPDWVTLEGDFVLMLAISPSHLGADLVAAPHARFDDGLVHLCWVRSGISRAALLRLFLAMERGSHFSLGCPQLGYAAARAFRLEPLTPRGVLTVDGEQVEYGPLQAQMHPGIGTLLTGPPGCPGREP
The conditions noted are these: at 0.1 µM.

In experiment [3] the target is T1, Sphingosine kinase 2 (Homo sapiens). The settings on record: at 1 µM.
In experiment [4] the target is Casein kinase II subunit alpha (Homo sapiens) (UniProt P68400). The settings on record: at 0.1 µM.
Casein kinase II subunit alpha (Homo sapiens), sequence (P68400 whole entry, looked up): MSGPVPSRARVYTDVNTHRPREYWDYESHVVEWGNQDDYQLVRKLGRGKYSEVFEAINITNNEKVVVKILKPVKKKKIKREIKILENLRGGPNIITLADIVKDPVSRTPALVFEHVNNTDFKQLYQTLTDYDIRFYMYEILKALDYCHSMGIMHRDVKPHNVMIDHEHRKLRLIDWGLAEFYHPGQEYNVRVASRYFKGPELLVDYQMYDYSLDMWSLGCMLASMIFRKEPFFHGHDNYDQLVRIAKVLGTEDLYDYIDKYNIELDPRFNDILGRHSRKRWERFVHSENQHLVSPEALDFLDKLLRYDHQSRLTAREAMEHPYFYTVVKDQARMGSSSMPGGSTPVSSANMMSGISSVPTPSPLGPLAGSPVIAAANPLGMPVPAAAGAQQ
Experiment [5] has the same target. The settings on record: at 1 µM.
The target in experiment [6] is T2, Inhibitor of nuclear factor kappa-B kinase subunit alpha (Homo sapiens) (UniProt O15111).
T2 sequence (whole entry): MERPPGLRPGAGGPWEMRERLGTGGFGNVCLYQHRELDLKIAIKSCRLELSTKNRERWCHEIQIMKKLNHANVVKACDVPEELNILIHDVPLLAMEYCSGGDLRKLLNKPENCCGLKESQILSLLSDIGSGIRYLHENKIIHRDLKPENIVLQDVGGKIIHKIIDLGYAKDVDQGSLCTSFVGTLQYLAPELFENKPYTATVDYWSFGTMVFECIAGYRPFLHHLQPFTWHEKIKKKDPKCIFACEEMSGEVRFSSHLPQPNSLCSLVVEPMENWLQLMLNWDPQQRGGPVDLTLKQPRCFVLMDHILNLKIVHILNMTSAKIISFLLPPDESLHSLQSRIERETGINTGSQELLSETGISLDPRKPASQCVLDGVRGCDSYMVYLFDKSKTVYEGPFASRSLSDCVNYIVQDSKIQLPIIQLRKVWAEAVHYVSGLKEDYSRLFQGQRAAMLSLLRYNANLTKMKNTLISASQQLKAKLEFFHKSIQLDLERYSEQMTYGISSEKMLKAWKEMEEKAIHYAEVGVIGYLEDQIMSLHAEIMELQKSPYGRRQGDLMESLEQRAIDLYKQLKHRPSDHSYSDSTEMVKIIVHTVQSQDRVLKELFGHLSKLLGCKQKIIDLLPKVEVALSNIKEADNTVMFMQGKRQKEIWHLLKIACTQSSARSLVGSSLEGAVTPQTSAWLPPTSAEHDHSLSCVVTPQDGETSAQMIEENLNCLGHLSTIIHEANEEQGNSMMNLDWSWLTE
The settings on record: at 0.1 µM.

The target in experiment [7] is T2, Inhibitor of nuclear factor kappa-B kinase subunit alpha (Homo sapiens). The conditions noted are these: at 1 µM.
The target of experiment [8] is T3, Inhibitor of nuclear factor kappa-B kinase subunit beta (Homo sapiens) (UniProt O14920).
T3 sequence (whole entry): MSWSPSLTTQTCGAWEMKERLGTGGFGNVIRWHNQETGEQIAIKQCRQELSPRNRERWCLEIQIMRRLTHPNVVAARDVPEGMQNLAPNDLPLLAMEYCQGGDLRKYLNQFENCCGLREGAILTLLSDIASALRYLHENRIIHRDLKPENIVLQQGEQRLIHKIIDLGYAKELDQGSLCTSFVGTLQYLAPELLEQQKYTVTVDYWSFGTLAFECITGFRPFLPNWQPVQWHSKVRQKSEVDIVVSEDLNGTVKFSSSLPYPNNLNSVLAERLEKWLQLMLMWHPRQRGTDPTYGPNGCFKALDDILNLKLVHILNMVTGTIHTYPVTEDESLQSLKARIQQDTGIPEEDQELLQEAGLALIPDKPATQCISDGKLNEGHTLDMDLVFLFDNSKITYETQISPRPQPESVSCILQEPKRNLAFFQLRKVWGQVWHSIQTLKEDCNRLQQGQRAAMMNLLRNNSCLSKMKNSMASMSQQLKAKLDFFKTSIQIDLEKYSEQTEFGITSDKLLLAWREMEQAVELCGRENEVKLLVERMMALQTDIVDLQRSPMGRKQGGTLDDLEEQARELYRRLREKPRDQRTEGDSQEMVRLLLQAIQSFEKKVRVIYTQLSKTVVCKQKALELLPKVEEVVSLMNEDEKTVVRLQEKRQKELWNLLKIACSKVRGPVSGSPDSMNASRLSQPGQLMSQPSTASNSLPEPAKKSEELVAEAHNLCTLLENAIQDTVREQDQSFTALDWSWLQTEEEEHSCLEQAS
The conditions noted are these: at 0.1 µM.

Experiment [9] addresses T3, Inhibitor of nuclear factor kappa-B kinase subunit beta (Homo sapiens). The conditions noted are these: at 1 µM.
Experiment [10] addresses T4, Inhibitor of nuclear factor kappa-B kinase subunit epsilon (Homo sapiens) (UniProt Q14164).
T4 sequence (whole entry): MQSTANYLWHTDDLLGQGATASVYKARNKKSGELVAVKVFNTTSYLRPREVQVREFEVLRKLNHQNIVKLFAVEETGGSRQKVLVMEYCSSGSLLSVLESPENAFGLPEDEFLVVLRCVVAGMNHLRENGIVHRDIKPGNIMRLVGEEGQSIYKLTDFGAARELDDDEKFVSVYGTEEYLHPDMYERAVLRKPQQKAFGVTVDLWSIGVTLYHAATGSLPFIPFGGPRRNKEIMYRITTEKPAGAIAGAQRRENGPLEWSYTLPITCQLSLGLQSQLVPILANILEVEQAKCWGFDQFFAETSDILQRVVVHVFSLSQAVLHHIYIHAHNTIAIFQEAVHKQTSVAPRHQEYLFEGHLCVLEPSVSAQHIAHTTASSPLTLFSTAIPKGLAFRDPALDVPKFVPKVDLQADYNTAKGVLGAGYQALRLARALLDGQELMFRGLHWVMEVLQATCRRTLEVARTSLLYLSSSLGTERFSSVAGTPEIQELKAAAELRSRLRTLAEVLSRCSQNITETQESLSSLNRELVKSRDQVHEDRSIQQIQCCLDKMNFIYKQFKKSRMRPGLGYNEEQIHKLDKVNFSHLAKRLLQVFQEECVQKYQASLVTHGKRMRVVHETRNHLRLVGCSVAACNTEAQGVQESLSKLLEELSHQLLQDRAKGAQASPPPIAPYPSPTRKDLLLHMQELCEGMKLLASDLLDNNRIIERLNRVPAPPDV
The settings on record: at 0.1 µM.

For experiment [11], the target named is T4, Inhibitor of nuclear factor kappa-B kinase subunit epsilon (Homo sapiens). The settings on record: at 1 µM.
For experiment [12], the target named is T5, Serine/threonine-protein kinase Nek1 (Homo sapiens) (UniProt Q96PY6).
T5 sequence (whole entry): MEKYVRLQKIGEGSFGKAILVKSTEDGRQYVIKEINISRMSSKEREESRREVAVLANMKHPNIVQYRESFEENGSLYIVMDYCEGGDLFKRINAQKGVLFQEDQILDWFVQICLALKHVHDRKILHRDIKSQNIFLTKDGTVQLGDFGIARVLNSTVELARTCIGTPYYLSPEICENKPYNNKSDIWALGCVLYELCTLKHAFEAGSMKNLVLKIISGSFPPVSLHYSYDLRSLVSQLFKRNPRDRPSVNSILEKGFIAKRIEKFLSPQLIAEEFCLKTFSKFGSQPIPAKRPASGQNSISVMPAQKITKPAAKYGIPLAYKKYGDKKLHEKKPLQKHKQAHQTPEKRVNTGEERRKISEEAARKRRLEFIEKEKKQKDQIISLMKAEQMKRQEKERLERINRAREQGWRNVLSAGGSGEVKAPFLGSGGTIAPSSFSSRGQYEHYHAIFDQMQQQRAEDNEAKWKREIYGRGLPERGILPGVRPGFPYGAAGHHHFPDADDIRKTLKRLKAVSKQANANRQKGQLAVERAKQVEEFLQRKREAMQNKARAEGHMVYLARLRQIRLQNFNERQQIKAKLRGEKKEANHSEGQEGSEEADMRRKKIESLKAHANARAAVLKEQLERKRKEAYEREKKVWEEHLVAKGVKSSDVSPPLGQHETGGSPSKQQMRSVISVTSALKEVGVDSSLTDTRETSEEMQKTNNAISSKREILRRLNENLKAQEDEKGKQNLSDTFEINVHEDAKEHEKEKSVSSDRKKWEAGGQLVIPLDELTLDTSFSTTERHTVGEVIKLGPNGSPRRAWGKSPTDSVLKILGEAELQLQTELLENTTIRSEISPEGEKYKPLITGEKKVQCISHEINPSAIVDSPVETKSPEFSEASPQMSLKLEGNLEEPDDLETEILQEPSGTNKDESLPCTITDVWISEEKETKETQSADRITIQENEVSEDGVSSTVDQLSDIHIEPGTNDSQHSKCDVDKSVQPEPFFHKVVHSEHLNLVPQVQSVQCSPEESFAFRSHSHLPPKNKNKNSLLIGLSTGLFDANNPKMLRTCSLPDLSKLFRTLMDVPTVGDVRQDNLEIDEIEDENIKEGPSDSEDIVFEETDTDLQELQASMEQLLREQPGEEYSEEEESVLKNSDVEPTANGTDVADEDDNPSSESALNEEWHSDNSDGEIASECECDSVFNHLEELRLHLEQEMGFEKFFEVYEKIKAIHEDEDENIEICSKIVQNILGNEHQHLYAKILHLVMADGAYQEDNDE
The conditions noted are these: at 0.1 µM.

For experiment [13], the target named is T5, Serine/threonine-protein kinase Nek1 (Homo sapiens). The settings on record: at 1 µM.
Experiment [14] has as its target T6, Serine/threonine-protein kinase Nek2 (Homo sapiens) (UniProt P51955).
T6 sequence (whole entry): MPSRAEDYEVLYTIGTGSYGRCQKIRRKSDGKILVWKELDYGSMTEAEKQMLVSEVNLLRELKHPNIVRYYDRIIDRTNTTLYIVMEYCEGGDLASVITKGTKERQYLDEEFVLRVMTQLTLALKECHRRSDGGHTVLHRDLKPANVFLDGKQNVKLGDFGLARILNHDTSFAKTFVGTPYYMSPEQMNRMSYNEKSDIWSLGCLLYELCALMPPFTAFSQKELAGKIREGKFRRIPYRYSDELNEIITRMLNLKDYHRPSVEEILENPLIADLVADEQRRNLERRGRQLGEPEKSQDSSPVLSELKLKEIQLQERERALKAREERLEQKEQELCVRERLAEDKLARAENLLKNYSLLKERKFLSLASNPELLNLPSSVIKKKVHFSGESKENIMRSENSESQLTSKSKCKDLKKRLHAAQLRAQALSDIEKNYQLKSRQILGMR
The conditions noted are these: at 0.1 µM.

Experiment [15] concerns the target T6, Serine/threonine-protein kinase Nek2 (Homo sapiens). The settings on record: at 1 µM.
The target in experiment [16] is Serine/threonine-protein kinase Nek6 (Homo sapiens) (UniProt Q9HC98). The conditions noted are these: at 0.1 µM.
Serine/threonine-protein kinase Nek6 (Homo sapiens), sequence (Q9HC98 whole entry): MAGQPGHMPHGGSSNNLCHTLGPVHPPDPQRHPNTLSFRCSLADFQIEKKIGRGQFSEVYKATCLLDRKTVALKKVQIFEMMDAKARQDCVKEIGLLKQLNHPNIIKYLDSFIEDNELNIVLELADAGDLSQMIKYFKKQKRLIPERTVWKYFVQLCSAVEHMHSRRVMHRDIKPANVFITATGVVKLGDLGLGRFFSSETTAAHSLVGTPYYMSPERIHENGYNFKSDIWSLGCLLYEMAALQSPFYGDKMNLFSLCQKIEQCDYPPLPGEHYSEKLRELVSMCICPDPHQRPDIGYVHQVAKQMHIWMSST
Experiment [17] has the same target. The conditions noted are these: at 1 µM.
In experiment [18] the target is Serine/threonine-protein kinase Nek7 (Homo sapiens) (UniProt Q8TDX7). The conditions noted are these: at 0.1 µM.
Serine/threonine-protein kinase Nek7 (Homo sapiens), sequence (Q8TDX7 whole entry, looked up): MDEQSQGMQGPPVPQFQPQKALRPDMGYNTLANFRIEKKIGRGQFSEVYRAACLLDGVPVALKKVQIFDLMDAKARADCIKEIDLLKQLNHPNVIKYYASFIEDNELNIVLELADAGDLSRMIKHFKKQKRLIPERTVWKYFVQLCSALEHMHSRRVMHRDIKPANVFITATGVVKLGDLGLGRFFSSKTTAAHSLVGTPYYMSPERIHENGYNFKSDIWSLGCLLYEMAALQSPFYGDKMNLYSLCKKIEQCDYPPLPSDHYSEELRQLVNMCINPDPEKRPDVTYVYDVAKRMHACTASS
Experiment [19] has the same target. The conditions noted are these: at 1 µM.
In experiment [20] the target is T7, Serine/threonine-protein kinase Nek9 (Homo sapiens) (UniProt Q8TD19).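 Also: reported value is the mean percent inhibition of NEK9.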
T7 sequence (whole entry): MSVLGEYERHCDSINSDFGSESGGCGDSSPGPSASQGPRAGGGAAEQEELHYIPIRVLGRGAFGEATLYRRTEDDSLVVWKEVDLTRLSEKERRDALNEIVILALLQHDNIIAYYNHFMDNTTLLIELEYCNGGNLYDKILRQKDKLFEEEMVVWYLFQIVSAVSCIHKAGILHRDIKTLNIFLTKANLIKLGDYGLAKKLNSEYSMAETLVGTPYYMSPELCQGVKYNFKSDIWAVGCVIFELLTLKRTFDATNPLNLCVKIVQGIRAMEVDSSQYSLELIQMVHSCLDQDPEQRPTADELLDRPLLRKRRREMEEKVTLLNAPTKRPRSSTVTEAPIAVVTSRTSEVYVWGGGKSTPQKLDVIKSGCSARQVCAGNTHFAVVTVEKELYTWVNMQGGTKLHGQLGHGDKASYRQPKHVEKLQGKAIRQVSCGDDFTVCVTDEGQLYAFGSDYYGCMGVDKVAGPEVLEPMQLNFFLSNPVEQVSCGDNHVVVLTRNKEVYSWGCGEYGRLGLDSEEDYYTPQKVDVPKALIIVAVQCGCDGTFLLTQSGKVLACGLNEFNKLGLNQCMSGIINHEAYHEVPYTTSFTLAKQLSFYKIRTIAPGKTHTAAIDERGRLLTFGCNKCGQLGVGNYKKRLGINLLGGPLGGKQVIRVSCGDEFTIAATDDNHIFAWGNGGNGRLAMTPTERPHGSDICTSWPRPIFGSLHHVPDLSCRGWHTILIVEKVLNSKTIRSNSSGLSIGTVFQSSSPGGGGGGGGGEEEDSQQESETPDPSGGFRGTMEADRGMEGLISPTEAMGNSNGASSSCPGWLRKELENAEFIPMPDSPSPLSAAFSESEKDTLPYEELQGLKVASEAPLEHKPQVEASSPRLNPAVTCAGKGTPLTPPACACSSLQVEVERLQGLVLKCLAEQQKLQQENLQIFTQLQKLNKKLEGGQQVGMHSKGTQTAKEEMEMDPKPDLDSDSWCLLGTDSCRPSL
The settings on record: at 0.1 µM.

Sphingosine kinase 1 (Homo sapiens), sequence (Q9NYA1 whole entry): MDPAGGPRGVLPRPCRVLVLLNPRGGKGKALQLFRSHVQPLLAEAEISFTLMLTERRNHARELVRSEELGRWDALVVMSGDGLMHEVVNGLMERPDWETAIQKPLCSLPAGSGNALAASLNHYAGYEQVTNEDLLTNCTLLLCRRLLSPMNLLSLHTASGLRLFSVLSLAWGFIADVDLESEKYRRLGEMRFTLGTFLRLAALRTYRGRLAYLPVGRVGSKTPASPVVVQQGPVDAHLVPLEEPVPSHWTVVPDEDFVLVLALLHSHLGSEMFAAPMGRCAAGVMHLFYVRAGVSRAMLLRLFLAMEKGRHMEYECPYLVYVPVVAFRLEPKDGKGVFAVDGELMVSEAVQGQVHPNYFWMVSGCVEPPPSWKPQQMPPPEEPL

The inhibition is the drop in the measured response relative to a control, in per cent. Regarding `COC(=O)Nc1nc2cc(Oc3ccc(NC(=O)Nc4ccccc4)cc3)ccc2[nH]1`, the inhibition in experiment [1] is 3.1%; in experiment [2] it was -0.28%; in [3] it was 0.5%; in experiment [4], 1.57%; in [5], 7.67%; in [6] it was 10.9%. For the same compound, the inhibition in experiment [7] worked out at 8.6%; in experiment [8] it was 4.21%; in experiment [9], 5.49%; in experiment [10] it was 5.85%; in experiment [11], 5.8%; in [12], 1.46%. Further, the inhibition in experiment [13] came to 1.92%; in experiment [14], 3.05%; in experiment [15] it was 1.76%; in [16], 3.54%; in experiment [17], 0.95%; in experiment [18], 2.02%. Further, the inhibition in experiment [19] was determined as 1.72%; in experiment [20] it was 4.39%.
